Shown are actives, neighbours in structure and some others; about 3.9% of the full set was active somewhere.
HSF-1 act: increases HSF-1 driven luciferase reporter signal; NIH3T3-HGL HSF-1 luciferase reporter, MG132, 8 h; 100% = twice DMSO control signal; activation, % at 9 µM; 300,000 tested, 1.7% active;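 active = mean replicate activation of at least 50% with a set share of replicates each reaching 50%; inconclusive = only one of those two conditions met; inactive = mean below 50% and too few replicates reaching it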;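 also: 0% = median of the neutral control wells and 100% = twice that signal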
MITF act: activators of MITF-driven TRPM1 promoter activity in SK-MEL-5 cells. 300,000 tested, 0.75% active. activation, % at 12.5 µM. AID 588334. SK-MEL-5 TRPM1-promoter luciferase, 24 h; % of positive control, neutral wells = 0;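 active = mean activation of at least 80% with every replicate also reaching 80%; inconclusive = mean reaches 80% but some replicate falls short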;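 also: 0% = neutral control wells and 100% = parthenolide positive control wells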
Wnt bcat act: Wnt/beta-catenin pathway activation | Wnt/beta-catenin reporter cell assay, activator, plate reader | activation, % at 9.35 µM | 300,000 tested, 1.2% active; in the data active = activation above about 30%, passing the limit was not always enough; inconclusive = no clear call, values can overlap the other calls;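 also: 0% = neutral control wells and 100% = positive control wells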
esBAF inh: blocks esBAF chromatin remodeling in mouse ES cells | Bmi1-luciferase knock-in reporter, 24 h; 100% = twice the neutral-well signal | reporter increase, % at 12.5 µM | 350,000 tested, 2% active | AID 602393; in the data active = activation above about 40%; inconclusive = no clear call, values can overlap the other calls;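 also: 0% = median of the plate's neutral control wells and 100% = double that signal; a rise in the Bmi1 reporter signal indicates esBAF inhibition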
HSF1 inh: HSF1 inhibition; AID 2098; activity change, negative = inhibition, % at 7.5 µM (by protocol); NIH3T3-HGL HSE-luciferase, MG132-induced, luminescence 8 h; hits give low values; 300,000 tested, 0.77% active;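 active = more than half of replicate wells show activity change below -50%, luminescence cut by over half; inconclusive = some wells, but at most half, below -50%; inactive = no replicate well below -50%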;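 also: luciferase reports HSF-1 transcriptional activity via heat shock element; 0% = median of DMSO wells and -100% = zero luminescence signal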
Active calls of the source: *; ? = inconclusive; . = not tested or not shown; ! = not confirmed by another sample.

SMILES | HSF-1 act | MITF act | Wnt bcat act | esBAF inh | HSF1 inh
COc1cc(NC(=O)c2cccs2)ccc1NC(=O)c1ccco1 | 31 | 92* | 59* | 92* | 17
CCOC(=O)c1oc2nc3c(cc2c1N)CCCC3 | 20 | . | 37* | 32 | -4
O=c1[nH]c(COc2ccc(Br)cc2Cl)nc2ccccc12 | 90* | ? | 44* | 45* | 50
Nc1nc(NCc2ccco2)nc(NC2CCCCC2)c1[N+](=O)[O-] | -79 | . | -1 | . | -72*
COc1ccccc1CNC(=O)C[C@H]1C[C@@H]2c3cc(NC(=O)Nc4ccc(C(F)(F)F)cc4)ccc3O[C@@H]2[C@@H](CO)O1 | . | . | . | 4 | .
CO[C@@H](CN(C)C(=O)c1cnccn1)[C@@H](C)CN([C@H](C)CO)S(=O)(=O)c1ccc(F)cc1 | . | . | . | 0 | .
CC(C)(C)c1ccc(C(=O)NC(=S)N2CCOCC2)cc1 | 26 | 104* | 34* | 20 | 12
O=C(CCl)N=c1sccn1Cc1ccc(Cl)cc1Cl | -98 | -14 | 0 | . | -98*
CC1=CC(=C2C(=O)c3ccccc3C2=O)C=C(C)N1Cc1ccco1 | 38 | 40 | 51* | . | 19
Cc1cc(C)c2nc(N3CCCC(C(=O)NCCN4CCOCC4)C3)sc2c1 (stereo unspecified) | -12 | 15 | 13 | 68* | -13
CS(=O)(=O)c1ccc(C(=O)OCC(=O)NC23CC4CC(CC(C4)C2)C3)cc1[N+](=O)[O-] | 51* | -47 | . | 13 | 26
CCCCC(=O)Nc1cccc(NC(=O)c2cccc(Br)c2)c1 | -70 | 9 | -4 | . | -62*
CC(NC(=O)Cn1nc(-c2ccccc2)c2ccccc2c1=O)c1ccccc1 (stereo unspecified) | 21 | -5 | -10 | -5 | 3
Cc1ccc2c(c1)C1(C(=O)N2)N2CCCC2C(C(=O)c2ccc3ccccc3c2)C12C(=O)Nc1ccccc12 (stereo unspecified) | . | 16 | 22 | 50*! | .
COc1ccc2[nH]c3ccccc3c2c1 | 14 | 13 | . | 17 | 3
C[C@@H]1CN([C@H](C)CO)C(=O)c2cc(NC(=O)NC3CCCCC3)ccc2O[C@@H](C)CCCCO[C@@H]1CN(C)C(=O)Cc1ccccc1 | . | . | . | 5 | .
C[C@@H]1CCCCO[C@@H](CN(C)S(=O)(=O)c2cccs2)[C@@H](C)CN([C@@H](C)CO)C(=O)c2cc(NC(=O)Nc3cccc4ccccc34)ccc2O1 | . | . | . | 9 | .
COCC(C)NC(=O)c1ccc2nc(-c3ccccc3)c(-c3ccccc3)nc2c1 (stereo unspecified) | -86 | 1 | 0 | 7 | -81*
Cc1cc(C)nc(/N=C(\NC(=O)C(C)(C)C)Nc2ccccc2)n1 | -5 | . | 2 | -4 | -6
O=C(c1ccccc1)N1CCN(CC(O)COc2cccc3ccccc23)CC1 (stereo unspecified) | 13 | . | 2 | -2 | -1
O=C(O)c1ccc(/C=N/N2CCN(Cc3ccc(Cl)cc3)CC2)cc1 | 11 | 8 | 6 | . | 1
COc1ccc(-c2nc3ccccc3c(=O)o2)cc1OC | 6 | -3 | . | . | -5
CC(=O)Oc1cccc(NC(=O)c2ccc3c(c2)C(=O)N(CC(C)C)C3=O)c1 | 37 | 2 | 27 | 44* | 21
COc1ccc(-c2c(C)oc3cc(O)cc(O)c3c2=O)cc1OC | 11 | -2 | 0 | 0 | 4
COCCCN1C(=O)c2ccc(C(=O)Nc3cccc(OC)c3)cc2C1=O | 33 | 10 | . | 35 | 7
SMILES | HSF-1 act | MITF act | Wnt bcat act | esBAF inh | HSF1 inh
N#Cc1ccc(-c2nc3ccc(Cl)cn3c2Cc2ccsc2)cc1 | . | . | 6 | 6 | .
Cc1cc(C(=O)Nc2cccc(C(=O)O)c2)c(C)o1 | 7 | -6 | . | -7 | 4
Cc1ccc(NC(=O)NC(=O)N(c2ccccc2)S(C)(=O)=O)cc1 | 33 | . | . | 76* | 12
C[C@@H]1CN([C@H](C)CO)C(=O)c2cc(NS(C)(=O)=O)ccc2O[C@@H](C)CCCCO[C@@H]1CN(C)S(=O)(=O)c1ccccc1 | . | . | . | -2 | .
CNC[C@H]1Oc2ccc(NC(=O)CCC(F)(F)F)cc2C(=O)N([C@H](C)CO)C[C@@H]1C | . | . | . | 4 | .
CCOCCCNC(=O)c1ccc(Cn2c(=S)[nH]c3c([nH]c4ccc(OC)cc43)c2=O)cc1 | -3 | 1 | 2 | . | 2
CN1CCSc2ccc(C(=O)Nc3ccc(Cl)cc3)cc21 | 122* | ? | 37* | . | 80
CC(=O)N(C)C[C@H]1Oc2ncc(C#CCC3CCCC3)cc2C(=O)N([C@H](C)CO)C[C@@H]1C | . | . | . | -1 | .
COc1ccc(-c2nnc(N)s2)cc1 | . | 13 | 13 | 29 | .
C[C@H](O)C#Cc1ccc2c(c1)O[C@H](CN(C)C(=O)C1CCC1)[C@H](C)CN([C@H](C)CO)S2(=O)=O | . | . | . | -4 | .
CN1CCc2c(sc(/N=C/c3c[nH]c4ccccc34)c2C#N)C1 | -25 | . | 39* | . | -29
